# Data reported in PubChem BioAssay (Tox21).
# Values joined by “and” are separate entries in the source; they are usually repeats but may differ in a detail not shown here. Equal values may be shown once. Values without a mark were called inactive. Results filed as inconclusive are left out. Where a call stands in place of a potency, no number is given. Active and inactive are the calls of the source. Unless noted, calls follow the shape of the dose curve; as a rule, active = well fitted curve in the direction sought with a large enough effect in the repeat runs; inconclusive = weak or mixed curves; inactive = no such curve, though single readings can be large; an effect the other way counts as inactive or inconclusive.
# Experiments:
# [1] = target: Thyrotropin receptor (Homo sapiens) (UniProt P16473); assay: qHTS assay to identify small molecule agonists of the thyroid stimulating hormone receptor (TSHR) signaling pathway (AID 1224843; calls by dose curve; also: nearly all actives have a fitted effect of over 45% in size)
# Sequence of Thyrotropin receptor (Homo sapiens) (P16473 whole entry, looked up): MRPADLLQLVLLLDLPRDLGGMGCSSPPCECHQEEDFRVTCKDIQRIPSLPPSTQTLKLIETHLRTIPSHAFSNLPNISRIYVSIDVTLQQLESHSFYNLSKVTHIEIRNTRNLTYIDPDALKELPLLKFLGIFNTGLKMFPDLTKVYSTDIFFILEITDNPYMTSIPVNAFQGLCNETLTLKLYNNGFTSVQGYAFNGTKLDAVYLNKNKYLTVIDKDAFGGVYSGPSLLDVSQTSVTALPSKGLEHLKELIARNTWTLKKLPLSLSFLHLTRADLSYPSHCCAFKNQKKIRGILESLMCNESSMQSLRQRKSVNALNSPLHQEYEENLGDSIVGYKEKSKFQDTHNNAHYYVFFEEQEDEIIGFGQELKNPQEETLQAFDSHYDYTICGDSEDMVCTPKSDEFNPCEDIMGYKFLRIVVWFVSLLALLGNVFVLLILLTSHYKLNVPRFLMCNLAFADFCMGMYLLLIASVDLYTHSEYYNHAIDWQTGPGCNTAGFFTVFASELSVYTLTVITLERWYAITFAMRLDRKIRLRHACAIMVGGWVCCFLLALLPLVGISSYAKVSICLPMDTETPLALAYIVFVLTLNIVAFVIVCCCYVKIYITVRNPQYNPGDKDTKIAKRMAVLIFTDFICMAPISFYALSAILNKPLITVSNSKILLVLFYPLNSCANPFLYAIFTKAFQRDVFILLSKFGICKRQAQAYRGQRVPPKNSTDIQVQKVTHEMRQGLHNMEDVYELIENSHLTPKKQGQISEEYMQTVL
# Method in brief: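 TSHR-expressing HEK293 cells (800 per well) were exposed to compounds for 30 min at room temperature. cAMP was then detected by HTRF competition with cAMP-d2 and anti-cAMP cryptate, read after 1 h at room temperature. Fifteen concentrations, triplicate.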
# [2] = qHTS assay to identify small molecule agonists of H2AX (AID 1224845; active = well fitted activation curve with a large enough effect in the signal ratio in the repeat runs, not every such curve was filed as active; the % refers to the signal ratio)
# Method in brief: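 Wild-type CHO-K1 cells plated overnight, then exposed 3 hr at 37C to compounds at 15 concentrations (0.76% DMSO). Lysed, then HTRF anti-pH2AX(S139)-cryptate/anti-H2AX-d2 detection after 24 hr at room temperature; emissions 665 and 620 nm.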
# [3] = qHTS assay to identify small molecule agonists of H2AX - cell viability counter screen (AID 1224847; calls by dose curve; also: nearly all actives have a fitted effect of over 30% in size; also: potency is read from the fitted curve at half-maximal effect)
# Method in brief: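 Read-out: CellTiter-Glo luminescence, 30 min RT. Cells: wild-type CHO-K1, 1000/well, 10% FBS, plated overnight at 37C. Treatment: 15 concentrations, 3 hr, 37C, 0.76% DMSO.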
# [4] = qHTS assay to identify small molecule antagonists of the estrogen related receptor (ERR) signaling pathway from Tox21 library (AID 1224848); also: nearly all actives have a fitted effect of over 50% in size; also: potency is read from the fitted curve at half-maximal effect
# Method in brief: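 Cells: ERR line, 2,000/well; 6 h preincubation 37 C/5% CO2. Cpd in DMSO via pin tool; 18 h, 37 C. ONE-Glo, 30 min RT, luminescence.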
# [5] = qHTS assay to identify small molecule agonists of the estrogen related receptor (ERR) signaling pathway from Tox21 library (AID 1224849; calls by dose curve; also: nearly all actives have a fitted effect of over 15% in size); conditions: ERR reporter cell line, ONE-Glo luciferase, 18 h; at 92.4 µM (top of the series) unless noted
# Method in brief: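 Agonist signal is luciferase luminescence from an ERR reporter cell line treated 18 h at 37 C with DMSO-dissolved compounds, read 30 min after ONE-Glo addition at room temperature.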
# [6] = qHTS RealTime-Glo MT Cell Viability Assay in HEK293 cells - 32 hour (AID 1224868); also: nearly all actives have a fitted effect of over 50% in size; also: potency is read from the fitted curve at half-maximal effect
# Method in brief: (§1)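 Luminescence generated by NanoLuc from substrate produced by living HEK293 cells served as the viability signal. Each value reflects the reading at its stated time point during continuous 40 h compound exposure at 37 C.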
# [7] = A CellTox Green Cytotoxicity Assay to monitor cytotoxicity in HEK293 cells - 0 hour (AID 1224869); also: nearly all actives have a fitted effect of over 50% in size
# Method in brief: (§2)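 Cytotoxicity was tracked continuously in HEK293 cells by a DNA-binding dye excluded from viable cells. Compounds were transferred in DMSO 5 h after seeding; fluorescence was recorded at intervals up to 40 h.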
# [8] = qHTS RealTime-Glo MT Cell Viability Assay in HepG2 cells - 40 hour (AID 1224870); also: nearly all actives have a fitted effect of over 50% in size; also: potency is read from the fitted curve at half-maximal effect
# Method in brief: (§3)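 HepG2 cells mixed with RealTime-Glo MT reagents (NanoLuc plus cell-permeant prosubstrate) were seeded at 600 cells/well, incubated 5 h at 37 C/5% CO2, then pinned with compounds in DMSO; nonlytic luminescence tracked viability during 40 h treatment.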
# [9] = A CellTox Green Cytotoxicity Assay to monitor cytotoxicity in HEK293 cells - 40 hour (AID 1224871); also: nearly all actives have a fitted effect of over 45% in size; also: potency is read from the fitted curve at half-maximal effect
# Method in brief: as §2
# [10] = qHTS RealTime-Glo MT Cell Viability Assay in HEK293 cells - 16 hour (AID 1224872); also: nearly all actives have a fitted effect of over 50% in size; also: potency is read from the fitted curve at half-maximal effect
# Method in brief: as §1
# [11] = qHTS RealTime-Glo MT Cell Viability Assay in HEK293 cells - 40 hour (AID 1224874); conditions: RealTime-Glo luminescence; max response: stronger effect = lower value; also: nearly all actives have a fitted effect of over 50% in size; also: potency is read from the fitted curve at half-maximal effect
# Method in brief: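 Nonlytic bioluminescent viability monitoring. HEK293 at 600 cells/well with reagent; 5 h settle; compound transfer by pintool; plates held at 37 C and read at set time points.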
# [12] = A CellTox Green Cytotoxicity Assay to monitor cytotoxicity in HEK293 cells - 24 hour (AID 1224875); also: nearly all actives have a fitted effect of over 45% in size
# Method in brief: as §2
# [13] = A CellTox Green Cytotoxicity Assay to monitor cytotoxicity in HepG2 cells - 16 hour (AID 1224876); also: nearly all actives have a fitted effect of over 45% in size; also: potency is read from the fitted curve at half-maximal effect
# Method in brief: (§4)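 Real-time, homogeneous cytotoxicity readout: dead-cell DNA staining by CellTox Green in HepG2 monolayers, fluorescence measured at timed intervals up to 40 h of continuous compound exposure.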
# [14] = A CellTox Green Cytotoxicity Assay to monitor cytotoxicity in HepG2 cells - 24 hour (AID 1224878); also: nearly all actives have a fitted effect of over 45% in size; also: potency is read from the fitted curve at half-maximal effect
# Method in brief: as §4
# [15] = A CellTox Green Cytotoxicity Assay to monitor cytotoxicity in HepG2 cells - 40 hour (AID 1224879); also: nearly all actives have a fitted effect of over 40% in size; also: potency is read from the fitted curve at half-maximal effect
# Method in brief: as §4
# [16] = qHTS RealTime-Glo MT Cell Viability Assay in HepG2 cells - 8 hour (AID 1224873); also: nearly all actives have a fitted effect of over 55% in size
# Method in brief: as §3
# [17] = qHTS RealTime-Glo MT Cell Viability Assay in HepG2 cells - 32 hour (AID 1224877); also: nearly all actives have a fitted effect of over 55% in size
# Method in brief: (§5)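 Tox21 10K library screened in qHTS format on HepG2 cells carrying RealTime-Glo reagents. Compounds were added after a 5 h preincubation, and the luminescent signal from continuous culture was measured repeatedly during 40 h treatment.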
# [18] = qHTS assay to identify small molecule agonists of the hypoxia (HIF-1) signaling pathway (AID 1224846; active = well fitted activation curve with a large enough effect in the signal ratio in the repeat runs, not every such curve was filed as active; the % refers to the signal ratio)
# Method in brief: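 Steps: seed ME-180 HRE-bla cells (2,000/well, 0.5% dialyzed FBS); incubate 5 hrs at 37C; pin-transfer compounds or DMSO; incubate 17 hrs; add LiveBLAzer B/G substrate CCF4-AM; measure reporter activation by FRET.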
# [19] = qHTS RealTime-Glo MT Cell Viability Assay in HepG2 cells - 24 hour (AID 1224867); also: nearly all actives have a fitted effect of over 50% in size
# Method in brief: as §5
# [20] = qHTS assay to identify small molecule agonists of the hypoxia (HIF-1) signaling pathway - cell viability counter screen (AID 1224844; calls by dose curve; also: nearly all actives have a fitted effect of over 50% in size)
# Method in brief: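 Tox21 10K compounds were added to HRE-bla ME-180 cells (0.5% dialyzed FBS) and incubated 17 hrs at 37C; ATP-based CellTiter-Glo luminescence then reported cell viability in the same wells.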
smiles,measurement,setting,value
CC(C)=CCC/C(C)=C/CC/C(C)=C/C(=O)OCC(=O)[C@@]1(O)CC[C@H]2[C@@H]3CCC4=CC(=O)C=C[C@]4(C)[C@H]3[C@@H](O)C[C@@]21C,Potency,[1],inactive
same,Potency,[2],inactive
same,Potency,[3],inactive
same,Potency,[4],6.68 µM (active)
same,"activity change, positive = activation",[5],-50.7% [at 42.5 µM]
same,Potency,[6],4.77 µM (active)
same,Potency,[7],inactive
same,Potency,[8],inactive
same,Potency,[9],inactive
same,Potency,[10],5.35 µM (active)
same,Potency,[11],4.25 µM (active)
same,Potency,[12],inactive
same,Potency,[13],inactive
same,Potency,[14],inactive
same,Potency,[15],inactive
CC(CCC(=O)O)C(=O)O (stereo not given),Potency,[1],inactive
same,Potency,[2],inactive
same,Potency,[3],inactive
same,Potency,[4],inactive
same,"activity change, positive = activation",[5],3.47%
same,Potency,[6],inactive
same,Potency,[8],inactive
same,Potency,[9],inactive
same,Potency,[16],inactive
same,max response,[11],0%
same,Potency,[12],inactive
same,Potency,[17],inactive
same,Potency,[14],inactive
same,Potency,[15],inactive
CN1CCCC(n2nc(Cc3ccc(Cl)cc3)c3ccccc3c2=O)CC1 (stereo not given),Potency,[1],inactive
same,Potency,[2],inactive
same,outcome,[18],inactive
same,Potency,[3],inactive
same,"activity change, positive = activation",[5],-15.1% [at 42.5 µM]
same,Potency,[6],9.52 µM (active)
same,Potency,[7],inactive
same,Potency,[10],7.56 µM (active)
same,Potency,[16],inactive
same,Potency,[13],26.8 µM (active)
same,Potency,[14],23.9 µM (active)
same,Potency,[15],23.9 µM (active)
O=[N+]([O-])c1cc(C2CCCCC2)c(O)c([N+](=O)[O-])c1,Potency,[1],inactive
same,Potency,[2],inactive
same,Potency,[3],11.3 µM (active)
same,"activity change, positive = activation",[5],-69.4%
same,Potency,[6],12.3 µM (active)
same,Potency,[7],inactive
same,Potency,[8],48.9 µM (active)
same,Potency,[10],27.5 µM (active)
same,Potency,[11],12.3 µM (active)
same,Potency,[12],inactive
same,Potency,[13],inactive
O=C(CCCN1CC=C(n2c(=O)[nH]c3ccccc32)CC1)c1ccc(F)cc1,Potency,[1],inactive
same,Potency,[2],inactive
same,Potency,[19],inactive
same,Potency,[7],inactive
same,Potency,[8],inactive
same,Potency,[9],inactive
same,Potency,[10],9.52 µM (active)
same,Potency,[16],inactive
same,Potency,[11],9.52 µM (active)
same,Potency,[12],inactive
same,Potency,[13],inactive
same,Potency,[17],inactive
same,Potency,[15],inactive
c1ccc2c(c1)CCc1ccccc1N2,Potency,[1],inactive
same,Potency,[2],inactive
same,outcome,[18],inactive
same,Potency,[3],101 µM (active)
same,Potency,[19],inactive
same,Potency,[6],inactive
same,Potency,[7],inactive
same,Potency,[8],inactive
same,Potency,[9],49.2 µM (active)
same,Potency,[10],inactive
same,Potency,[16],inactive
same,max response,[11],-22.1% and -5.28%
same,Potency,[12],inactive
same,Potency,[13],inactive
same,Potency,[17],inactive
same,Potency,[14],inactive
same,Potency,[15],inactive
CC(C)(C)CC(=O)OCC(=O)[C@@]1(O)CC[C@H]2[C@@H]3CCC4=CC(=O)C=C[C@]4(C)[C@H]3[C@@H](O)C[C@@]21C,Potency,[1],inactive
same,outcome,[18],inactive
same,Potency,[3],55.2 µM (active)
same,Potency,[4],26.6 µM (active)
same,"activity change, positive = activation",[5],-49.3% [at 42.5 µM]
same,Potency,[19],inactive
same,Potency,[6],19 µM (active)
same,Potency,[8],inactive
same,Potency,[16],inactive
same,Potency,[11],19 µM (active)
same,Potency,[13],inactive
same,Potency,[17],inactive
same,Potency,[14],inactive
same,Potency,[15],inactive
CCC1NC(=O)c2cc(S(N)(=O)=O)c(Cl)cc2N1 (stereo not given),Potency,[1],inactive
same,Potency,[2],inactive
same,outcome,[18],inactive
same,Potency,[3],inactive
same,Potency,[19],inactive
same,Potency,[6],inactive
same,Potency,[7],inactive
same,Potency,[8],inactive
same,Potency,[9],inactive
same,Potency,[10],inactive
same,Potency,[16],inactive
same,max response,[11],6.45%
same,Potency,[12],inactive
same,Potency,[13],inactive
same,Potency,[14],inactive
same,Potency,[15],inactive
C=C/C(C)=C/C/C=C(\C)CCC=C(C)C,Potency,[1],inactive
same,Potency,[2],inactive
same,outcome,[18],inactive
same,Potency,[3],inactive
same,"activity change, positive = activation",[5],-20.3%
same,Potency,[19],inactive
same,Potency,[6],inactive
same,Potency,[7],inactive
same,Potency,[8],inactive
same,Potency,[10],inactive
same,Potency,[16],inactive
same,Potency,[12],inactive
same,Potency,[13],inactive
same,Potency,[17],inactive
same,Potency,[14],inactive
same,Potency,[15],inactive
c1ccc2sc(SN(C3CCCCC3)C3CCCCC3)nc2c1,Potency,[1],inactive
same,Potency,[2],inactive
same,outcome,[18],inactive
same,Potency,[3],inactive
same,Potency,[19],inactive
same,Potency,[6],inactive
same,Potency,[7],inactive
same,Potency,[8],inactive
same,Potency,[9],inactive
same,Potency,[10],inactive
same,Potency,[16],inactive
same,max response,[11],3.85%
same,Potency,[12],inactive
same,Potency,[13],inactive
same,Potency,[17],inactive
same,Potency,[14],inactive
same,Potency,[15],inactive
CN1C(C(=O)Nc2ccccn2)=C(O)c2sccc2S1(=O)=O,Potency,[20],inactive
same,Potency,[2],inactive
same,outcome,[18],inactive
same,Potency,[3],inactive
same,Potency,[19],inactive
same,Potency,[6],inactive
same,Potency,[7],inactive
same,Potency,[8],inactive
same,Potency,[9],inactive
same,Potency,[10],inactive
same,Potency,[16],inactive
same,max response,[11],6.41%
same,Potency,[12],inactive
same,Potency,[13],inactive
same,Potency,[17],inactive
same,Potency,[14],inactive
same,Potency,[15],inactive
C=C(C)C(=O)OCCOCCOC(=O)C(=C)C,Potency,[20],inactive
same,Potency,[2],inactive
same,outcome,[18],inactive
same,Potency,[3],inactive
same,Potency,[4],inactive
same,"activity change, positive = activation",[5],6.4%
same,Potency,[19],inactive
same,Potency,[6],inactive
same,Potency,[7],inactive
same,Potency,[8],inactive
same,Potency,[9],inactive
same,Potency,[10],inactive
same,Potency,[16],inactive
same,max response,[11],1.33%
same,Potency,[12],inactive
same,Potency,[13],inactive
same,Potency,[17],inactive
same,Potency,[14],inactive
same,Potency,[15],inactive
Cc1cccc(O)c1N,Potency,[1],inactive
same,outcome,[18],inactive
same,Potency,[3],inactive
same,"activity change, positive = activation",[5],-14.7%
same,Potency,[19],inactive
same,Potency,[8],inactive
same,Potency,[9],inactive
same,Potency,[10],inactive
same,Potency,[16],inactive
same,Potency,[12],inactive
same,Potency,[13],inactive
same,Potency,[17],inactive
same,Potency,[14],inactive
same,Potency,[15],inactive
O=c1cc(-c2ccccc2)oc2cc(O)cc(O)c12,Potency,[20],inactive
same,Potency,[2],inactive
same,Potency,[7],inactive
same,Potency,[9],inactive
same,Potency,[16],inactive
same,Potency,[12],inactive
same,Potency,[13],inactive
O=[N+]([O-])c1ccc(O/N=C/c2cc(Br)c(O)c(Br)c2)c([N+](=O)[O-])c1,Potency,[1],inactive
same,outcome,[18],inactive
same,Potency,[19],inactive
same,Potency,[6],43.4 µM (active)
same,Potency,[7],inactive
same,Potency,[8],inactive
same,Potency,[9],inactive
same,Potency,[10],43.4 µM (active)
same,Potency,[16],inactive
same,Potency,[12],inactive
same,Potency,[13],inactive
same,Potency,[14],inactive
same,Potency,[15],inactive
